# A selection: hits, their analogues and other compounds. The true share with any hit is near 3.8%.
# ADAM10 inh = human ADAM10 inhibitors, primary screen, biochemical, QFRET, HTS; Disintegrin and metalloproteinase domain-containing protein 10 (Homo sapiens), O14672; recombinant ADAM10, EDANS/DABCYL FRET peptide cleavage, 3 h; inhibition, % at 7 µM; AID 720582, 2013; 370,000 tested, 0.62% active;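 active means inhibition above a per-campaign cutoff equal to the mean of compounds falling between control-based bounds plus 3 SD, cut at about 20% in these data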;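 further: 0% = DMSO wells while the 100% control is not disclosed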
# ADAM17 inh = ADAM17 inhibitors, primary screen, biochemical, QFRET; Disintegrin and metalloproteinase domain-containing protein 17 (Homo sapiens), P78536; recombinant ADAM17, EDANS/DABCYL FRET peptide cleavage; inhibition, % at 6.95 µM; 370,000 tested, 0.83% active; AID 720648, 2013;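 active means inhibition above the mean of compounds lying between control limits plus 3 SD, set per campaign, cut at about 8.5% in these data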;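 further: 0% = DMSO-only wells as the low control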
# rRNA inh HTS = reduced GFP signal of wild-type E. coli, primary screen, bacterial rRNA inhibitor project, GFP/RFP fluorescence, OD600, single point; E. coli WT GFP vs humanized-ribosome RFP mutants, 24 h; hits give low values; DMSO median 0, no signal -100; GFP signal change (wild-type ribosome), % (no concentration beside the values); 350,000 tested, 1.6% active; AID 720706, 2013;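 active means significant combined selectivity score with lowered wild-type GFP, culture density cut under 30%, mutant RFP and density less affected; inactive means any of these conditions unmet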
# FGF22 binding = binders of human FGF22 protein, primary screen, FGF22 synaptogenesis inhibitor project, biophysical, thermal shift, single point | recombinant FGF22 thermal shift, SYPRO orange fluorescence; percent of sucrose octasulfate shift, DMSO zero | activity (Tm shift, normalised), % at 9.99 µM | 340,000 tested, 1.5% active;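 active means mean Tm shift, scaled 0 neutral to 100 positive control, at about 1.3% or above, every replicate too, limit read from the data; inconclusive means no clear call, values can overlap the other calls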
# Target sequence (Q9HCT0 whole entry, looked up): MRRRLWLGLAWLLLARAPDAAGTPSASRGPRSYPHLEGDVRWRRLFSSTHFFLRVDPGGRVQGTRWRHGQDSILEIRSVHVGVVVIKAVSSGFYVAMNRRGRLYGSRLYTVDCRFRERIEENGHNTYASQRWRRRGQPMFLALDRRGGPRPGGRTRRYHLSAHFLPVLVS
# KLK7 zymogen act = proKLK7 zymogen activators, primary screen, biochemical, fluorescence intensity | Kallikrein-7 (Homo sapiens), P49862 | 370,000 tested, 0.9% active | purified proKLK7, EDANS-DABCYL substrate fluorescence; 100% is mature enzyme control, 0% vehicle | AID 652039, 2013 | activation, % at 7 µM;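 active means activation above the mean of all tested compounds plus 3 SD, computed per campaign excluding outliers beyond control limits, cut at about 13% in these data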
# Target sequence (P49862 whole entry, looked up): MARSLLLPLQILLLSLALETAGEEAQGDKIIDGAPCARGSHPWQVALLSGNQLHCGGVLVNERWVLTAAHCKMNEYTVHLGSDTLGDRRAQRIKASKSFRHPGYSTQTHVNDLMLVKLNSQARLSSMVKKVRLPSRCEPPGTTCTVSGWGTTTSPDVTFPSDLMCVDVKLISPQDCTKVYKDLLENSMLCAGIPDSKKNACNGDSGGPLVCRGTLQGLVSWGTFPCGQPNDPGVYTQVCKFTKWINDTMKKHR
# AID977621 = growth inhibition of wild-type GFP E. coli, dose response, H69 mutant RFP, cherry-pick | shares compounds with rRNA inh HTS | E. coli wild-type GFP strain growth, fluorescence, 24 h | activity change, negative = inhibition at 50 µM | 1,900 tested, under 10 active;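 active means Wild-type ribosome reporter drop at least double the humanized mutant ribosome reporter drop, growth loss under a set limit; inconclusive means no clear call, values can overlap the other calls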;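 further: wild-type GFP and H69 mutant RFP strains grown together 50/50 in each well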
# AID977628 = E. coli growth inhibition, wild-type GFP versus h24 humanized RFP strain, dose response, h24 mutant RFP vs wild-type GFP, cherry-pick; AID 977628, 2014; activity change, negative = inhibition at 50 µM; 1,900 tested, under 10 active; shares compounds with rRNA inh HTS; E. coli WT GFP strain growth, fluorescence, 24 h;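 active means compound lowering the normal-ribosome reporter at least twice as much as the humanized-ribosome reporter, growth loss under a set limit; inconclusive means no clear call, values can overlap the other calls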;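 further: wild-type GFP and h24 humanized RFP strains co-cultured 1 to 1 per well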
# * = called active by the depositor; i = inactive; ? = inconclusive; . = no result given.
SMILES,ADAM10 inh,ADAM17 inh,rRNA inh HTS,FGF22 binding,KLK7 zymogen act,AID977621,AID977628
CC(C)(C)c1ccc(S(=O)(=O)NCc2ccc(C(=O)NCc3ccccn3)cc2)cc1,4,0,-26*,0,0,-5,-17
COc1cc(OC)cc(C(=O)NCC(=O)OCC(=O)Nc2cc(S(C)(=O)=O)ccc2Cl)c1,-4,-8,2,0,0,.,.
CN(C)CCCNC(=O)C[C@@H]1C=C[C@H](NS(=O)(=O)c2ccc(F)cc2)[C@@H](CO)O1,.,.,5,0,.,.,.
O=C(C(=O)N1CCC(CNS(=O)(=O)c2cccc3ccccc23)CC1)c1cccs1,2,0,-9,0,0,.,.
CCOC(=O)C(C)(C)n1nnc(-c2ccc([N+](=O)[O-])cc2)n1,5,2,-23*,0,1,-7.4,?
CC1CCCCN1Cc1c(O)ccc2c(=O)c(-c3ccc(Br)cc3)coc12 (centres undefined),i,-283,-1,0,11,.,.
C[C@@H]1CN([C@H](C)CO)C(=O)c2cc(C3=CCCCC3)cnc2O[C@@H]1CN(C)C(=O)c1cccnc1,.,.,6,.,.,.,.
COc1ccc2c3c(n(C)c2c1)[C@H](CO)N(C(=O)Nc1c(C)noc1C)CC31CCN(CC2CC2)CC1,.,.,6,0,.,.,.
Cc1cccc(CN2C(=O)c3ccccc3Sc3ccc(C(=O)NCCN4CCOCC4)cc32)c1,15,0,-47*,0,0,-22,.
CCOc1ccc2oc(-c3ccccc3)c(C(=O)N(C)C)c2c1,-175,-53,-26*,0,2,-0.57,-8.5
Cc1ccc(NC(=O)C[n+]2cc(-c3ccccc3)n3c2CCC3)cc1,0,-8,-40*,0,0,4.9,?
O=C(CN1CCOCC1)N1CC(=O)N2[C@H](CO)[C@@H](c3ccc(/C=C/c4ccccc4)cc3)[C@@H]2C1,.,.,-1,0,.,.,.
COc1ccc(NC(=O)N2CCN(C(=O)C3CCCO3)CC2)cc1 (centres undefined),-5,-2,15,0,0,.,.
O=C(O)c1ccc(/C=N/NC(=O)c2ccc(NS(=O)(=O)c3cccs3)cc2)cc1,4,1,-4,0,-1,.,.
CCOc1ccc2oc(C(=O)NC3CCN(Cc4ccccc4)CC3)c(C)c2c1,-22,-13,-23*,0,-1,-23,.
O=C(C[C@H]1CC[C@@H](NC(=O)C2CCOCC2)[C@H](CO)O1)Nc1nccs1,.,.,0,0,.,.,.
C[C@@H]1CCCCO[C@H](CN(C)C(=O)NC2CCCCC2)[C@H](C)CN([C@@H](C)CO)C(=O)c2cc(NC(=O)Nc3ccc4c(c3)OCO4)ccc2O1,.,.,3,-1,.,.,.
COc1ccc(C#Cc2ccc([C@H]3[C@H]4CN(C(=O)Nc5ccccc5F)CCCCN4[C@H]3CO)cc2)cc1,.,.,-2,0,.,.,.
COc1ccc2c3c([nH]c2c1)[C@H](CO)N(C(=O)C1CCOCC1)CC31CN(C)C1,.,.,4,.,.,.,.
CCS(=O)(=O)N1CC2(C1)[C@H](c1ccccc1)[C@H](CO)N2C(=O)C1CC1,.,.,0,0,.,.,.
O=C(COC(=O)CCSc1ccc(F)cc1)NCc1ccc(F)cc1,0,0,-17*,0,0,.,?
O=C(O)CCn1cc(/C=C\C(=O)c2ccc(Cl)cc2)c(-c2cccc(Br)c2)n1,-4,0,.,.,0,.,.
C[C@H]1CN([C@@H](C)CO)C(=O)c2cc(-c3cccnc3)cnc2O[C@H]1CN(C)C(=O)C1CCC1,.,.,6,0,.,.,.
CC(C)n1nnnc1C1c2ccccc2C(=O)N1CCOc1ccccc1 (centres undefined),-10,-5,-18*,0,-1,-7.5,-16

# Screens from PubChem.
